Consider 14 compounds from PubChem BioAssay (NCI).

What all share (assay): NCI-60 one-dose screen, 48 h (100 = growth as untreated, 0 = no growth, -100 = all killed)
For one assay, the system named is DU-145 prostate. The settings on record: 10 µM unless noted.
Another assay relates to K-562 leukemia. Particulars: 10 µM unless noted.
A further assay deals with MALME-3M melanoma. The settings on record: 10 µM unless noted.
In the next assay the test system is MDA-MB-231 breast. The settings on record: 10 µM unless noted.
A further assay relates to RXF 393 renal. Particulars: 10 µM unless noted.
The test system of the next assay is SF-268 CNS. Particulars: 10 µM unless noted.
Another assay relates to SF-295 CNS. The settings on record: 10 µM unless noted.
The next assay has as its system SF-539 CNS. Particulars: 10 µM unless noted.
Another assay concerns UACC-257 melanoma. Particulars: 10 µM.
A further assay deals with M14 melanoma. The settings on record: 10 µM unless noted.

SMILES strings stand for the structures. The panel holds about 83,000 compounds, 20% with a hit somewhere; the sample as a whole holds those more often.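 For each line, cells grew in 96-well plates with the test compound present at a single concentration for 48 hours.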 A number with no mark means an inactive call. Calls of active or inactive are those of the source. Rule for the calls: active = growth percent below 10; inactive = the rest.

With `COc1ccc(NC(=O)c2cc3ccccc3nc2Nc2cc(OC)c(OC)c(OC)c2)cc1`, the growth with DU-145 prostate was 66.3%; in the assay on K-562 leukemia, 50.6%; with MALME-3M melanoma it was 132%; in the assay on MDA-MB-231 breast, 54.1%; in the assay on RXF 393 renal, 60.5%; with SF-268 CNS, 66.6%. For the same compound, the growth with SF-295 CNS was 65.5%; in the assay on SF-539 CNS, 68.3%; in the assay with UACC-257 melanoma it was 83.6%; in the assay on M14 melanoma it was 55.1%.

As for `COc1ccc(/C=C\c2cc(OC)c(OC)c(OC)c2)c(NS(=O)(=O)c2ccc(C(C)(C)C)cc2)c1O`, the growth in the assay on DU-145 prostate is -0.37% (active); with K-562 leukemia, 13.2%; with MALME-3M melanoma, 108%; with MDA-MB-231 breast it was 8.45% (active); in the assay on RXF 393 renal, 22.6%; in the assay with SF-268 CNS, 24.5%. In addition, the growth was 16.9% in the assay on SF-295 CNS, 2.6% (active) with SF-539 CNS, 65.7% in the assay with UACC-257 melanoma and 14.9% in the assay with M14 melanoma.

With `COc1cc2nc(N3CCC[C@@H](NC4=CC(=O)c5ccccc5C4=O)C3)nc(N)c2cc1OC`, the growth is -53.8% (active) in the assay with DU-145 prostate; -47.1% (active) with K-562 leukemia; 94.8% in the assay on MALME-3M melanoma; -71.2% (active) in the assay with MDA-MB-231 breast; -76.3% (active) in the assay on RXF 393 renal; -47.4% (active) with SF-268 CNS. Moreover, the growth was -89% (active) with SF-295 CNS, -99.9% (active) in the assay with SF-539 CNS, 95.3% with UACC-257 melanoma and 96.3% in the assay with M14 melanoma.

Regarding `COc1cc(/C=C/C(=O)c2ccc(NC(=O)CN3CCN(c4cc5c(cc4F)c(=O)c(C(=O)O)cn5C4CC4)CC3)cc2)cc(OC)c1OC`, the growth in the assay with DU-145 prostate was 2.17% (active); in the assay on K-562 leukemia it was 1.66% (active); in the assay on MALME-3M melanoma, 31.4%; with MDA-MB-231 breast, 27.6%; in the assay with RXF 393 renal it was -87.6% (active); in the assay on SF-268 CNS, -1.11% (active). For the same compound, the growth is -27.2% (active) in the assay with SF-295 CNS, -15.7% (active) in the assay with SF-539 CNS, 30.8% with UACC-257 melanoma and -14.1% (active) in the assay on M14 melanoma.

With `Nc1c(C(=O)Nc2c(Cl)cccc2Cl)sc2nc3c(cc12)CCCCC3`, the growth was 70.4% in the assay with DU-145 prostate; 24.1% with K-562 leukemia; 61.5% with MALME-3M melanoma; 63.4% in the assay on MDA-MB-231 breast; 3.29% (active) with RXF 393 renal; 60.5% in the assay on SF-268 CNS. Besides, the growth in the assay with SF-295 CNS was 54.4%; with SF-539 CNS, 38.2%; in the assay with UACC-257 melanoma, 50.7%; with M14 melanoma, 43.8%.

With `COc1ccc2c(c1)C(=O)/C(=C/c1ccc(O)cc1)O2`, the growth with DU-145 prostate was 109%; in the assay with K-562 leukemia, 59.7%; in the assay on MALME-3M melanoma, 71.2%; in the assay with MDA-MB-231 breast it was 78.5%; with RXF 393 renal it was -59.9% (active); in the assay with SF-268 CNS, 97.9%. The growth was 98.1% with SF-295 CNS, 80.2% with SF-539 CNS, 86.7% with UACC-257 melanoma and 93.4% in the assay on M14 melanoma.

`O=C(CN1CCOCC1)Nc1ccc(-c2nc3ccccc3s2)cc1`: the growth with DU-145 prostate was 109%; in the assay with K-562 leukemia, 99.3%; with MALME-3M melanoma, 117%; in the assay with MDA-MB-231 breast, 96.8%; in the assay on RXF 393 renal it was 111%; with SF-268 CNS it was 110%. Moreover, the growth is 98.2% with SF-295 CNS, 89.7% with SF-539 CNS, 101% with UACC-257 melanoma and 101% in the assay with M14 melanoma.

Turning to `COc1ccc(-n2c(C)cc(-c3ccccc3)c2C)cc1`, the growth in the assay on DU-145 prostate is 73.9%; in the assay with K-562 leukemia it was 15.6%; with MALME-3M melanoma, 36.9%; in the assay with MDA-MB-231 breast it was 6.48% (active); in the assay on RXF 393 renal, 10.1%; with SF-268 CNS, 75.5%. Further, the growth in the assay with SF-295 CNS is 34.1%; in the assay on SF-539 CNS, 62%; with UACC-257 melanoma it was 40.3%; with M14 melanoma, 15.9%.

`CCN(C(=O)c1cc2ncccc2[nH]1)[C@H]1CCC[C@@H](NCc2cccc(F)c2)C1`: the growth was 104% in the assay with DU-145 prostate; 105% in the assay with K-562 leukemia; 92% in the assay on MALME-3M melanoma; 91.4% with MDA-MB-231 breast; 95.1% with RXF 393 renal; 102% in the assay on SF-268 CNS. Also, the growth in the assay with SF-295 CNS is 102%; in the assay on SF-539 CNS, 98.5%; in the assay on UACC-257 melanoma it was 107%; with M14 melanoma it was 113%.

Regarding `CCn1cc(C(=O)O)c(=O)c2cc(F)c(N3CCN(S(=O)(=O)c4ccc(OC)c(OC)c4)CC3)cc21`, the growth is 108% in the assay with DU-145 prostate; 101% in the assay on K-562 leukemia; 93.6% in the assay with MALME-3M melanoma; 103% with MDA-MB-231 breast; 109% in the assay on RXF 393 renal; 88.9% in the assay with SF-268 CNS. For the same compound, the growth in the assay with SF-295 CNS was 93.8%; in the assay on SF-539 CNS, 90.8%; in the assay with UACC-257 melanoma, 106%; in the assay with M14 melanoma, 44.1%.

As for `O=C(CCCn1c(=O)c2sc3ccccc3c2n2nnc(-c3ccccc3)c12)NCCc1cnc[nH]1`, the growth is -68.8% (active) with DU-145 prostate; 82.6% in the assay on K-562 leukemia; -72.2% (active) with MALME-3M melanoma; -70.8% (active) with MDA-MB-231 breast; -46.2% (active) in the assay on RXF 393 renal; -1.01% (active) with SF-268 CNS. In addition, the growth was 8.37% (active) in the assay with SF-295 CNS, -82.8% (active) with SF-539 CNS, -44.4% (active) in the assay with UACC-257 melanoma and -78.6% (active) with M14 melanoma.

For `CCn1c(=O)c2c(=O)c3c4c(oc3oc2c2ccccc21)C(=O)c1ccccc1C4=O`, the growth in the assay on DU-145 prostate was 92.4%; with K-562 leukemia, 28.6%; in the assay on MALME-3M melanoma, 113%; with MDA-MB-231 breast, 6.33% (active); with RXF 393 renal, 106%; with SF-268 CNS, 84.3%. In addition, the growth in the assay with SF-295 CNS is 95.1%; in the assay on SF-539 CNS it was 89.9%; in the assay on UACC-257 melanoma, 90.6%; in the assay with M14 melanoma, 89.8%.

As for `O=c1oc2cc(OS(=O)(=O)c3ccccc3)c(Cl)cc2c2c1CCCCCC2`, the growth was 93.6% in the assay on DU-145 prostate; 84.9% with K-562 leukemia; 106% with MALME-3M melanoma; 89.4% in the assay with MDA-MB-231 breast; 90.8% with RXF 393 renal; 100% in the assay on SF-268 CNS. Besides, the growth is 92.6% with SF-295 CNS, 78.4% with SF-539 CNS, 92.8% in the assay with UACC-257 melanoma and 80.3% in the assay with M14 melanoma.

`COC1=CC(c2ccc[nH]2)=N/C1=C\c1[nH]c(C)c(C(=O)CCCCC(=O)Oc2ccc3c(c2)CCC2C3CC[C@]3(C)[C@@H](O)CC[C@@H]23)c1C` (stereo not given in full): the growth with DU-145 prostate was 30.6%; in the assay on K-562 leukemia, 13.6%; with MALME-3M melanoma, 80.1%; in the assay with MDA-MB-231 breast, 10.9%; in the assay on RXF 393 renal, 62.4%; in the assay with SF-268 CNS it was 44.6%. Moreover, the growth is 80.8% in the assay on SF-295 CNS, 65.9% in the assay with SF-539 CNS, 103% in the assay with UACC-257 melanoma and 60% in the assay with M14 melanoma.
